From PubChem BioAssay AID1745848 (National Center for Advancing Translational Sciences (NCATS), 2022) come the findings set out here.

Structures are written as SMILES. Hit rate of the full screen: of about 2,100 compounds, about 940 (45%) were called active. About 48% were inconclusive and are not listed. Calls come from the whole dose curve; as a rule, active = well fitted inhibition curve with a large enough effect; inconclusive = small, poorly fitted or top-dose-only effect; inactive = no such curve, though single readings can be large or run the other way. The set was probably picked from earlier hits. Some of the results follow.
Potency is the fitted concentration of half-maximal effect.

A short description of this experiment: Confirmatory qHTS for Inhibitors of ATXN expression. Note: nearly all actives have a fitted effect of over 65% in size. To be noted: ATXN2-luciferase reporter cells, luminescence, 24 h; series mostly up to 11.5 µM. The essentials: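 Cells carrying ATXN2-luciferase reporter exposed 24 h at 37 C to compound. Viability then read by CellTiter-Fluor (25 uM GF-AFC, 30 min), followed by SteadyGlo luminescence; medium-only wells set 100% inhibition.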
In general terms: In qHTS, concentration-response curves come from the screen itself.
Take `Cc1ccc(/C=C2\SC(=S)N(CCCC(=O)NC3CCCC3)C2=O)cc1`: the Potency is 1.41 µM (active). In the case of `O=C(CNC(=O)c1ccccc1Br)N/N=C/c1cc(Br)ccc1O` it was 2 µM (active); in that of `N#Cc1c(Oc2ccc3ccccc3c2)sc(C(=O)c2ccccc2)c1N`, 14.1 µM (active).

For `COc1cccc(CNc2nc(NCc3ccccc3)nc3ccsc23)c1`, the Potency was 15.8 µM (active). As for `CC(Oc1ccc(F)cc1)C(=O)Nc1nc(-c2ccccn2)cs1` (stereo not given), the figure is 2.24 µM (active); as for `CN1C2CCC1/C(=C\c1ccccc1)C(=O)/C2=C\c1ccccc1`, 14.1 µM (active).

As to `CC1CCCCC1NC(=O)/C(C#N)=C/C=C/c1ccccc1[N+](=O)[O-]` (stereo not given), the Potency was 3.16 µM (active). As for `Cc1cccc2sc(NNC(=O)c3ccc(S(=O)(=O)N4CC(C)CC(C)C4)cc3)nc12` (stereo not given), the figure is 2 µM (active); as for `CCCCCn1c(=O)c2ccccc2n2c(CCl)nnc12`, 15.8 µM (active); as for `CC(C)CC(N)c1csc(Nc2ccc(C(=O)N(C)Cc3ccccc3)cn2)n1` (stereo not given), 12.6 µM (active). As for `CCC(=O)NC(c1ccc(OC)cc1)c1cc(Cl)c2cccnc2c1O` (stereo not given), the figure is 3.16 µM (active); as for `O=C(Nc1ccccc1Cl)N1CCCN(c2nc(-c3ccccc3)ns2)CC1`, 15.8 µM (active). As for `O=S(=O)(c1ccc2nc(COc3ccc(Cl)cc3Cl)[nH]c2c1)N1CCOCC1`, the entry is “inactive”. `Cc1[nH]n(-c2ccccc2)c(=O)c1/C=N/NC(=O)c1ccccc1F`: the Potency is 4.47 µM (active).

Consider `Cc1cc(C)c2nc(N3CCCC(C(=O)N4CCN(c5ncccn5)CC4)C3)sc2c1` (stereo not given), for which the Potency was 3.16 µM (active). As to `CC1CC2(C)Oc3ccccc3CC2C(C)C1CNCCCN(C)C` (stereo not given), the Potency was 14.1 µM (active).

Turning to `CCC(=O)NC(c1ccc(C)cc1)c1cc([N+](=O)[O-])c2cccnc2c1O` (stereo not given), the Potency is 6.31 µM (active). In the case of `COc1cccc(-c2cc3nc(-c4ccccc4)cc(N4CCN(C(=O)c5ccoc5)CC4)n3n2)c1` it was 2.82 µM (active); in that of `Cc1ccc(-c2cc(C(=O)NCCCN3CCOCC3)no2)cc1`, 7.94 µM (active); in that of `O=C(NNC(=O)C(c1ccccc1)c1ccccc1)c1ccccn1`, 3.16 µM (active). In the case of `COc1cc(OC)c(OC)cc1/C=C1\CC(C)C/C(=C\c2cc(OC)c(OC)cc2OC)C1=O` (stereo not given) it was 14.1 µM (active); in that of `O=C(NCC1CCCO1)c1cccc(Oc2ccc([N+](=O)[O-])cc2Cl)c1` (stereo not given), “inactive”; in that of `N#C/C(=C\c1cccc([N+](=O)[O-])c1)C(=O)NCc1ccc(Cl)cc1`, 3.16 µM (active). As for `CSc1cccc(NC(=O)c2ccc(CN3CCc4ccccc4C3)cc2)c1`, the figure is 4.47 µM (active). `Cn1cccc1/C=N/N1CCN(Cc2ccccc2Cl)CC1`: the Potency result was “inactive”. As for `O=C(CNC(=O)c1ccc2c(c1)OCO2)N/N=C/c1cc(Br)ccc1O`, the figure is 3.55 µM (active); as for `Cc1cccc(NC2=Nc3ccccc3N3C2=Nc2c(c(C)nn2-c2ccccc2)C3c2ccc(O)c(O)c2)c1` (stereo not given), 3.55 µM (active).

`C/C(=N\NC(=O)C1COc2ccccc2O1)c1ccccn1` (stereo not given): the Potency was 0.631 µM (active).

On to `CCCCC(=O)N(CCOC)c1nnc(-c2ccccc2C)s1`, for which the Potency result was “inactive”. As for `CCCCC(=O)NC(c1ccc(N(C)C)cc1)c1ccc2cccnc2c1O` (stereo not given), the figure is 1.26 µM (active); as for `NC(N)=N/N=C/c1ccc2cccc(OCc3ccccc3)c2n1`, 10 µM (active); as for `COc1ccc(CC2C(=O)NC(C)C(=O)N(C)C3Cc4ccc(cc4)Oc4cc(ccc4O)CC(C(=O)NC(C)C(=O)NC(C)C(=O)N2C)N(C)C3=O)cc1` (stereo not given), 0.251 µM (active). Take `CC(C)C1C(=O)N(Cc2cn(CCC3OCCO3)nn2)CCS(=O)(=O)N1Cc1ccc(-c2ccc(Cl)cc2)cc1` (stereo not given): the Potency was 31.6 µM (active). As for `CCOC(=O)N1CCN(c2ncnc3c2[nH]c2ccc(F)cc23)CC1`, the figure is 8.91 µM (active); as for `COCc1ccc(CN2CCC(C(=O)Nc3cccc(-c4cccc(Cl)c4)c3)CC2)o1`, 25.1 µM (active). As for `C=CCc1cccc(/C=N/NC(=O)CNc2ccccc2OC)c1O`, the figure is 5.01 µM (active). As to `COc1cccc(CNCCc2c[nH]c3ccccc23)c1OCc1ccc(F)cc1`, the Potency is 3.98 µM (active). As for `O=C1c2cccc3c([N+](=O)[O-])ccc(c23)C(=O)N1c1ccccn1`, the figure is 3.98 µM (active). `Cc1cccc(/C=C/C(=O)c2ccc([N+](=O)[O-])o2)c1`: the Potency is 3.16 µM (active). As for `Cc1cc(Nc2cccc([N+](=O)[O-])c2)n2c(nc3ccccc32)c1C#N`, the figure is 1.12 µM (active); as for `O=[N+]([O-])c1ccccc1S(=O)(=O)Nc1cccc2cccnc12`, 10 µM (active). As for `CCOc1cc(/C=N/Nc2cc(C)nc(-n3nc(C)cc3C)n2)ccc1O`, the figure is 0.708 µM (active); as for `Cc1ccc2[nH]c(O)c(N=NC(=O)C3CC3c3ccccc3)c2c1Br` (stereo not given), “inactive”. As for `O=[N+]([O-])c1ccc(O)c(/C=N/Nc2ncnc3c2cnn3-c2ccccc2)c1`, the figure is 1.26 µM (active); as for `CCC(=O)NC(c1ccco1)c1cc(Cl)c2cccnc2c1O` (stereo not given), 2.82 µM (active). For `NC(Cc1ccc(F)cc1)c1csc(NC(=O)NC(c2ccccc2)c2ccccc2)n1` (stereo not given), the Potency was 28.2 µM (active). For the molecule `CC(=O)NC(c1ccccc1)c1cc(Cl)c2cccnc2c1O` (stereo not given), the Potency was 2.82 µM (active).

Consider `O=C(CSc1nnc(-c2ccc(Br)cc2)o1)Nc1cccc(C(=O)O)c1`, for which the Potency is 3.16 µM (active). For `Cc1ccccc1NC(=O)CSc1n[nH]c(-c2ccccn2)n1`, the Potency was 14.1 µM (active). As for `CCn1c2ccccc2c2cc(NC(=O)COC(=O)Cc3cn4ccsc4n3)ccc21`, the figure is 1.26 µM (active); as for `COc1ccccc1/C=C\C(=O)NCC(=O)N/N=C/c1cccc(OC)c1O`, 12.6 µM (active); as for `CCN(CC)CCNC(=O)c1ccc(NC(=O)Cc2cccc3ccccc23)cc1`, 3.98 µM (active). On to `CCOc1ccc(S(=O)(=O)NCCC(=O)N2CC=C(c3ccccc3)CC2)cc1`, for which the Potency is 12.6 µM (active). As for `Cc1cccn2c(=O)c3cc(C(=O)NCCN4CCOCC4)c(=N)n(Cc4ccc(F)cc4)c3nc12`, the figure is 7.08 µM (active); as for `CCOC(=O)c1ccc(NC(=O)C2CCCN(S(=O)(=O)c3ccc(F)cc3)C2)cc1` (stereo not given), 28.2 µM (active).

Consider `COc1cccc2c1C1COC3C4CC(C(=O)O)C(C(C2)N13)N4C` (stereo not given), for which the Potency was 10 µM (active). In the case of `CC[n+]1ccccc1/C=C1\Sc2ccc(C)cc2N1C` it was 8.91 µM (active); in that of `CSCc1nnc(NC(=O)c2ccc(S(=O)(=O)N3CCCCC3C)cc2)o1` (stereo not given), 20 µM (active). In the case of `CC(=NNc1nc2ccccc2o1)c1ncccn1` it was 0.199 µM (active). As for `O=C(COc1ccccc1)NCC(=O)N/N=C/c1ccc(O)cc1O`, the figure is 15.8 µM (active); as for `CCn1cc(C(=O)NCc2cccc(F)c2)c(=O)c2cc(F)c(N3CCN(C(=O)c4ccco4)CC3)cc21`, 15.8 µM (active); as for `CCc1nc2ccc(C(=O)NCCOc3ccc(OC)cc3)cn2c1N(CCC(C)C)CCN(C)C`, 3.98 µM (active).

Consider `COc1ccc(C2CC(c3cccc(Cl)c3)=NN2c2ccc(S(N)(=O)=O)cc2)cc1` (stereo not given), for which the Potency was 25.1 µM (active).

Turning to `COc1ccc(CC(=O)Nc2nc(-c3ccc(OC)c(OC)c3)cs2)cc1OC`, the Potency is 3.16 µM (active). In the case of `COc1ccc(-c2nn(-c3ccccc3)cc2C(=O)NC(=S)NNC(=O)c2ccncc2)cc1` it was 15.8 µM (active); in that of `CC[C@H]1CN2CCc3cc(OC)c(OC)cc3C2C[C@@H]1C[C@H]1NCCc2cc(OC)c(OC)cc21` (stereo not given in full), 0.316 µM (active). As for `CCCC(=O)Nc1ccc2nc(SCC(=O)N3CCCC3)sc2c1`, the entry is “inactive”; as for `O=C(/C=C/c1ccccc1)NC(=S)NNC(=O)c1cnccn1`, 7.94 µM (active); as for `Cn1c(=O)c2cc(NC(=O)Nc3cccnc3)ccc2n1Cc1ccc(Cl)cc1`, “inactive”. In the case of `O=C(N/N=C/c1ccccc1O)C1CC(=O)N(c2ccc(Cl)cc2)C1` (stereo not given) it was 1.41 µM (active); in that of `CCOc1ccc(CN(C)c2nc(-c3cccnc3)nc3ccccc23)cc1OC`, 25.1 µM (active); in that of `Cc1nc(N/N=C/c2ccc(O)cc2O)cc(N2CCOCC2)n1`, 11.2 µM (active).

Turning to `Cc1cc(C)n(-c2ccc(C(=O)N3CCN(S(=O)(=O)c4cccc(Br)c4)CC3)cc2)n1`, the Potency result was “inactive”. As for `Cc1cc(C)cc(NC(=O)CCc2nc3sc4c(c3c(=O)[nH]2)CCCC4)c1`, the figure is 0.708 µM (active). In the case of `CCSc1ccc(-c2cc(NC=O)c3ncc(-c4cccc(C(=O)NCCN(C)C)c4)n3c2)cc1` it was 3.16 µM (active); in that of `CC(C)C[C@H](N)c1cn([C@@H](CCCCN)C(=O)N2CCNCC2)nn1`, “inactive”. As for `O=C(N/N=C\c1cc(Br)ccc1O)c1ccc(S(=O)(=O)N2CCCCC2)cc1`, the figure is 0.794 µM (active).

Turning to `S=C(NC1CCCCC1)N1CCOCCOCCN(C(=S)NC2CCCCC2)CCOCCOCC1`, the Potency is 3.16 µM (active).

For `Nc1c(C(=O)NCc2ccc(F)cc2)c2nc3ccccc3nc2n1CCCN1CCOCC1`, the Potency was 3.16 µM (active). As to `O=C(COc1nsnc1N1CCOCC1)N/N=C/c1ccccc1O`, the Potency was 14.1 µM (active). As for `COc1cccc(/C=N/NC(=O)CNC(=O)C2COc3ccccc3O2)c1O` (stereo not given), the figure is 8.91 µM (active); as for `O=C(/C=C/c1ccccc1)c1cc(Br)ccc(=O)c1O`, 28.2 µM (active). In the case of `CC(=O)N/N=C/c1cc(C(C)(C)C)cc(/C=N/NC(C)=O)c1O` it was 2.82 µM (active). As for `Cc1ccc(NS(=O)(=O)c2ccc(C(=O)NNC(=O)c3ccccc3O)cc2)cc1`, the figure is 14.1 µM (active); as for `O=C(Nc1ccc(NC(=O)c2ccco2)cc1)c1ccc2c(c1)OCCO2`, 14.1 µM (active).
